Results filed as inconclusive are left out. The source made the active and inactive calls. Calls follow the shape of the dose curve; as a rule, active = well fitted inhibition curve with a large enough effect; inconclusive = small, poorly fitted or top-dose-only effect; inactive = flat fitted curve, though single readings scatter.
Tests used:
Assay in all cases: Cytotoxic Profiling of Annotated Libraries Using Quantitative High-Throughput Screening (AID 1296008); also: nearly all actives have a fitted effect of over 60% in size
Conditions in all cases: Five cell lines viability, CellTiter-Glo ATP luminescence, 48-72 h; max response: stronger effect = lower value
[1] = test system: CRL-7250
Summary of the method: (§1)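 Compounds were pin-transferred onto cells and incubated 48 or 72 hr at 37 degree Celsius, 95% humidity. CellTiter-Glo was added, plates sat 10 min at room temperature, then ATP-coupled luminescence was imaged as the viability read-out.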

[2] = test system: HEK293
Summary of the method: as §1

[3] = test system: HaCat
Summary of the method: as §1

Measured: max response
% is scaled to controls: 0 for no effect and ±100 for the full control effect.

COc1cc(O[C@@H]2O[C@H](CO)[C@@H](O)[C@H](O)[C@H]2O)c(CCC(=O)OC[C@H]2O[C@@H](Oc3cc(OC)c(C4OC(=O)C(C)(O)C4O)cc3CCC(=O)O)[C@H](O)[C@@H](O)[C@@H]2O)cc1C1OC(=O)C(C)(O)C1O (stereo partly specified)
inactive: [1] 1.01% | [2] | [3]

CO[C@@H]1COCC[C@@H]1N[C@@H]1CC[C@@](C(=O)N2CCc3ncc(C(F)(F)F)cc3C2)(C(C)C)C1
inactive: [1] | [2] | [3]

COC1CC(OC2CCC3(C)C(=CCC4C3CCC3(C)C(C(C)O)CCC43O)C2)OC(C)C1OC1OC(C)C(OC2OC(COC3OC(COC4OC(CO)C(O)C(O)C4O)C(O)C(O)C3O)C(O)C(O)C2O)C(OC)C1O (stereo unspecified)
inactive: [1] -10.5% | [2] | [3] -1.65%

CC1(C)CC2C3=CCC4C5(C)CCC(OC6OC(CO)C(O)C(OC7OC(CO)C(O)C(OC8OC(CO)C(O)C(OC9OC(COC%10OC(CO)C(O)C(O)C%10O)C(O)C(O)C9O)C8O)C7O)C6O)C(C)(C)C5CCC4(C)C3(C)CCC2(C(=O)O)CC1O (stereo unspecified)
inactive: [1] | [2] | [3] -4.22%

CCC(C)C(=O)O[C@@H]1[C@@H](O)[C@@H](O[C@H]2O[C@H](CO)[C@@H](O)[C@H](O)[C@H]2O)O[C@H](CO)[C@H]1O (stereo partly specified)
inactive: [1] | [2] | [3]

Cc1c(N2C(=O)c3ccc(C(=O)O)cc3C2=O)c(=O)n(-c2ccccc2)n1C
inactive: [1] | [2] | [3]

COC(=O)c1cc(CN2CCN(C(=N)N)CC2)cc(C(=O)N2CCN(C(=O)c3ccc(C(=N)N)cc3)CC2)c1
inactive: [1] | [2] | [3] 1.52%

O=C(O[C@H]1[C@@H]2C=CO[C@@H](O[C@@H]3O[C@H](CO)[C@@H](O)[C@H](O)[C@H]3O)[C@@H]2[C@@]2(CO)O[C@@H]12)c1ccc(O)c(O)c1
inactive: [1] | [2] | [3]

COC(=O)C1=COC(OC2OC(CO)C(O)C(O)C2O)C2C1CC(OC(=O)C(O)CC(=O)O)C2C (stereo unspecified)
inactive: [1] -2.72% | [2] | [3]

C[C@@]12C[C@]3(O)O[C@H](O1)[C@]1(COC(=O)c4ccccc4)[C@H]3C[C@@]12O[C@@H]1O[C@H](COC(=O)c2ccccc2)[C@@H](O)[C@H](O)[C@H]1O
inactive: [1] -3.18% | [2] | [3]

COC(=O)C1=CO[C@@H](O[C@@H]2O[C@H](CO)[C@@H](O)[C@H](O)[C@H]2O)[C@@H]2[C@@H](C)[C@@H](O)C[C@H]12
inactive: [1] -3.5% | [2] | [3] -10.2%

COC(=O)CC1(O)C(=O)Nc2ccccc21 (stereo unspecified)
inactive: [1] 3.09% | [2] | [3] -5.67%

COc1ccc(C)c2sc(NC(=O)c3ccncc3)nc12
inactive: [1] | [2] | [3] 4.45%

C=CC1(C)CC(O)C2(CCC3C(C)(C(=O)O)CCCC3(C)C2=O)C1 (stereo unspecified)
inactive: [1] -1.04% | [2] | [3] -1.18%

C#Cc1cnc2[nH]c(=O)n(C(CC)CC)c2n1
inactive: [1] | [2] | [3]

C[C@@H]1O[C@@H](O[C@H]2[C@H](O)[C@@H](C(=O)O)O[C@@H](O[C@H]3CC[C@@]4(C)C(CC[C@]5(C)C4CC=C4C6CC(C)(C)CC[C@]6(C(=O)O)CC[C@]45C)C3(C)C)[C@@H]2O[C@@H]2O[C@H](CO)[C@@H](O)[C@H](O)[C@H]2O)[C@H](O)[C@H](O)[C@H]1O (stereo partly specified)
inactive: [1] | [2] | [3]

CN1C(=O)c2ccccc2-n2c(nc3ccccc3c2=O)[C@@]12O[C@H]2c1ccccc1
inactive: [1] -8.37% | [2] | [3] -0.431%

CC(=O)C1CCC2(C)C3=C(CCC12C)C1(C)CCC(=O)C(C)(C)C1CC3 (stereo unspecified)
inactive: [1] -8.18% | [2] | [3]

C=CC(C)(CC/C=C(\C)CC/C=C(\C)CC(O)/C=C(\C)C(=O)O)O[C@@H]1O[C@H](CO)[C@@H](O)[C@H](O)[C@H]1O[C@@H]1O[C@H](CO)[C@@H](O)[C@H](O)[C@H]1O (stereo partly specified)
inactive: [1] | [2] | [3]

COc1cc(C2Oc3c(OC)cc(CCCO[C@@H]4O[C@H](CO)[C@@H](O)[C@H](O)[C@H]4O)cc3C2CO)ccc1O (stereo partly specified)
inactive: [1] -0.0218% | [2] | [3]

C=C1CCC(OC(C)=O)C2(C)CC3(O)OC(=O)C(C)=C3CC12 (stereo unspecified)
inactive: [1] -6.35% | [2] | [3]

O=C(NCc1ccc(OC(F)(F)F)cc1)C1c2ccccc2C(=O)N1C1CCOCC1 (stereo unspecified)
inactive: [1] | [2] | [3] -6.26%
